Results reported in PubChem BioAssay (Tox21).
Where “and” joins values, the source holds several entries; their conditions need not be identical. Identical values can stand only once. Inconclusive results are not listed. More than one record can exist for a structure, and the calls need not agree. Calls of active or inactive are those of the source. Unless noted, the call rests on the fitted dose curve; in most records, active means well fitted curve in the direction sought with a large enough effect in the repeat runs; inconclusive means weak or mixed curves; inactive means no such curve, though single readings can be large; an effect the other way counts as inactive or inconclusive.

Key:
[1] = qHTS assay to test for compound auto fluorescence at 535 nm (green) in HEK293 cells (AID 720680)
[2] = qHTS assay to test for compound auto fluorescence at 460 nm (blue) in HEK293 cell free culture (AID 720681)
Procedure, shortened: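 Compounds were added to cell-free DMEM with 10% FBS and fluorescence read directly. The blue channel used 405 nm excitation and 460 nm emission, with triamterene as the reference fluorophore.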

[3] = qHTS assay to test for compound auto fluorescence at 535 nm (green) in HEK293 cell free culture (AID 720682)
Procedure, shortened: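 Steps: dispense DMEM/10% FBS into empty wells; pin in compound or DMSO; measure fluorescence at 485/535 nm. Values are fluorescein equivalents.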

[4] = qHTS assay to test for compound auto fluorescence at 590 nm (red) in HEK293 cell free culture (AID 720683)
Procedure, shortened: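 Cell-free wells of DMEM with 10% FBS received compound, and intrinsic fluorescence was read at excitation/emission 540/590 nm. Values expressed as equivalence to Rose Bengal sodium.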

[5] = qHTS assay to test for compound auto fluorescence at 590 nm (red) in HepG2 cell free culture (AID 720684)
Procedure, shortened: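 Rose Bengal sodium served as the reference for red signal. Test compounds were dispensed into serum-containing MEM (10% FBS) without cells, and plates were read at 540/590 nm.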

[6] = qHTS assay to test for compound auto fluorescence at 460 nm (blue) in HepG2 cell free culture (AID 720685)
Procedure, shortened: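 Cell-free plates of MEM plus 10% FBS received 23 nL compound or DMSO vehicle; blue-channel (405/460 nm) intensity scored against triamterene as reference fluorophore.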

[7] = qHTS assay to test for compound auto fluorescence at 535 nm (green) in HepG2 cell free culture (AID 720686)
[8] = biological target: Glucocorticoid receptor (Homo sapiens) (UniProt P04150); assay: qHTS assay to identify small molecule agonists of the glucocorticoid receptor (GR) signaling pathway (AID 720691; active means well fitted activation curve with a large enough effect in the signal ratio in the repeat runs, not every such curve was filed as active; the % refers to the signal ratio)
Procedure, shortened: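 Steps: seed GR-bla HeLa cells, incubate 4 h at 37 C/5% CO2; pin-transfer DMSO-dissolved compounds; incubate 18 h at 37 C; add LiveBLAzer B/G FRET substrate; after 2 h at room temperature, measure fluorescence.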

[9] = biological target: Glucocorticoid receptor (Homo sapiens) (UniProt P04150); assay: qHTS assay to identify small molecule antagonists of the glucocorticoid receptor (GR) signaling pathway (AID 720692; active means well fitted inhibition curve with a large enough effect in the signal ratio in the repeat runs, not every such curve was filed as active; the % refers to the signal ratio)
Procedure, shortened: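 Antagonism was scored as loss of dexamethasone-driven (5 nM final) reporter signal in HeLa cells bearing a glucocorticoid response element–beta-lactamase construct, after 18 h compound exposure at 37 C and 2 h FRET substrate loading.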

[10] = qHTS assay to identify small molecule antagonists of the glucocorticoid receptor (GR) signaling pathway - cell viability counter screen (AID 720693); further: nearly all actives have a fitted effect of over 55% in size
[11] = qHTS assay for identifying genotoxic compounds that show differential cytotoxicity against isogenic chicken DT40 cell lines with known DNA damage response pathways - wild type cell line (AID 743012); further: nearly all actives have a fitted effect of over 60% in size; further: potency means the concentration at half of the fitted maximal effect
Procedure, shortened: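 Cytotoxicity in repair-proficient parental chicken DT40 cells serves as the comparator for Rad54/Ku70- and Rev3-deficient lines. Cells were exposed to compounds for 40 h at 37 C/5% CO2, and ATP-based luminescence (CellTiter-Glo) measured viability.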

[12] = qHTS assay for identifying genotoxic compounds that show differential cytotoxicity against isogenic chicken DT40 cell lines with known DNA damage response pathways - Rev3 mutant cell line (AID 743014); further: nearly all actives have a fitted effect of over 55% in size; further: potency means the concentration at half of the fitted maximal effect
[13] = qHTS assay for identifying genotoxic compounds that show differential cytotoxicity against isogenic chicken DT40 cell lines with known DNA damage response pathways - Rad54/Ku70 mutant cell line (AID 743015); further: nearly all actives have a fitted effect of over 60% in size; further: potency means the concentration at half of the fitted maximal effect
[14] = qHTS assay to identify small molecule antagonists of the androgen receptor (AR) signaling pathway - cell viability counter screen (AID 743033; further: nearly all actives have a fitted effect of over 45% in size)
[15] = qHTS assay to identify small molecule antagonists of the androgen receptor (AR) signaling pathway using the MDA cell line - cell viability counter screen (AID 743041; further: nearly all actives have a fitted effect of over 45% in size)
Procedure, shortened: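 Cytotoxicity counter screen: MDA-kb2 AR-luc cells, compound + R1881, 16 h, 37C, 0% CO2; CellTiter-Fluor added at 15.5 h, fluorescence read after 30 min.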

[16] = qHTS assay to test for compound auto fluorescence at 460 nm (blue) in HepG2 cells (AID 720687)
Procedure, shortened: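 HepG2 cells in MEM with 10% FBS, attached overnight at 37 C, were exposed to compound or DMSO for 1 hr at 37 C, 5% CO2. Blue fluorescence was read at 405/460 nm, with triamterene as reference fluorophore.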

[17] = biological target: Androgen receptor (Homo sapiens) (UniProt P10275); assay: qHTS assay to identify small molecule antagonists of the androgen receptor (AR) signaling pathway (AID 743035; active means well fitted inhibition curve with a large enough effect in the signal ratio in the repeat runs, not every such curve was filed as active; the % refers to the signal ratio; further: potency means the concentration at half of the fitted maximal effect)
Procedure, shortened: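 Steps: seed AR-UAS-bla GripTite HEK293 cells, incubate 4 h at 37C; pin in test compound, then add agonist R1881; incubate 16 h at 37C; add LiveBLAzer B/G FRET substrate, 2 h at room temperature; read fluorescence.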

[18] = biological target: Androgen receptor (Homo sapiens) (UniProt P10275); assay: qHTS assay to identify small molecule agonists of the androgen receptor (AR) signaling pathway (AID 743036; active means well fitted activation curve with a large enough effect in the signal ratio in the repeat runs, with a control signal flat, not every such curve was filed as active; the % refers to the signal ratio)
Procedure, shortened: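 Reporter line: GeneBLAzer AR-UAS-bla-GripTite (HEK293). Steps: plate cells, 4 h rest, add compounds, 16 h at 37C, add LiveBLAzer B/G substrate, 2 h at RT, read fluorescence.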

[19] = biological target: Androgen receptor (Homo sapiens) (UniProt P10275); assay: qHTS assay to identify small molecule agonists of the androgen receptor (AR) signaling pathway using the MDA cell line (AID 743040; further: nearly all actives have a fitted effect of over 20% in size)
Procedure, shortened: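 Luciferase read-out, ONE-Glo, 30 min RT. Cells: MDA-kb2 AR-luc, MMTV promoter with AR and GR response elements. Compound exposure 16 h, 37C, 0% CO2, after 5 h pre-incubation. qHTS agonist mode.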

[20] = biological target: Androgen receptor (Homo sapiens) (UniProt P10275); assay: qHTS assay to identify small molecule antagonists of the androgen receptor (AR) signaling pathway using the MDA cell line (AID 743042; further: nearly all actives have a fitted effect of over 55% in size; further: potency means the concentration at half of the fitted maximal effect)
Procedure, shortened: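 MDA-kb2 breast carcinoma cells carrying MMTV-luciferase (AR/GR responsive) were co-treated with compounds and the agonist R1881 for 16 h at 37C. Inhibition read as ONE-Glo luminescence; CellTiter-Fluor fluorescence measured in parallel for cytotoxicity.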

Measured: Potency

Androgen receptor (Homo sapiens), sequence (P10275 whole entry, looked up): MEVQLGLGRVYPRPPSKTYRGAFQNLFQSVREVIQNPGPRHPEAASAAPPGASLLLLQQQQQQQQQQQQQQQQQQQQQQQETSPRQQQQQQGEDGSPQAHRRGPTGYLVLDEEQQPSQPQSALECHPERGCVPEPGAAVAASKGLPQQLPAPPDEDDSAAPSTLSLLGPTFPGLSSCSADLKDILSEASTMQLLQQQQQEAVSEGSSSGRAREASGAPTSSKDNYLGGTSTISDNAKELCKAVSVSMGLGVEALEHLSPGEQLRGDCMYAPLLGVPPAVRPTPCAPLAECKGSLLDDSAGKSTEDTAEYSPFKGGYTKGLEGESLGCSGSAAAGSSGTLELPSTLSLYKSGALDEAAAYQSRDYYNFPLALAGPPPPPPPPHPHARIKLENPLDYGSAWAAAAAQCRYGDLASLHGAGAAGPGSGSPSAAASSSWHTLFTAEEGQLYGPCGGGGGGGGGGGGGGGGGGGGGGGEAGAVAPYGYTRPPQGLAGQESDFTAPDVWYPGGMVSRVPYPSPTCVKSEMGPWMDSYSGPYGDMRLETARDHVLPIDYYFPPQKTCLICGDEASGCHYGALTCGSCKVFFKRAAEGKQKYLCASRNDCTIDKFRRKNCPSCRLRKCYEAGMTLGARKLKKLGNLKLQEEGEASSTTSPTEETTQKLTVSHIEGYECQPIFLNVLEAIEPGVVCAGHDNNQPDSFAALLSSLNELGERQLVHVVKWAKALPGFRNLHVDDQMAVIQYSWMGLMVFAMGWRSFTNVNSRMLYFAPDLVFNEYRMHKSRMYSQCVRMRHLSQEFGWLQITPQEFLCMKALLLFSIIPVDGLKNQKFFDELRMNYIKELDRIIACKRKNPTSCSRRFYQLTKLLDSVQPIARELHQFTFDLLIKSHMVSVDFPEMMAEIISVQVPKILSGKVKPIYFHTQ
Glucocorticoid receptor (Homo sapiens), sequence (P04150 whole entry, looked up): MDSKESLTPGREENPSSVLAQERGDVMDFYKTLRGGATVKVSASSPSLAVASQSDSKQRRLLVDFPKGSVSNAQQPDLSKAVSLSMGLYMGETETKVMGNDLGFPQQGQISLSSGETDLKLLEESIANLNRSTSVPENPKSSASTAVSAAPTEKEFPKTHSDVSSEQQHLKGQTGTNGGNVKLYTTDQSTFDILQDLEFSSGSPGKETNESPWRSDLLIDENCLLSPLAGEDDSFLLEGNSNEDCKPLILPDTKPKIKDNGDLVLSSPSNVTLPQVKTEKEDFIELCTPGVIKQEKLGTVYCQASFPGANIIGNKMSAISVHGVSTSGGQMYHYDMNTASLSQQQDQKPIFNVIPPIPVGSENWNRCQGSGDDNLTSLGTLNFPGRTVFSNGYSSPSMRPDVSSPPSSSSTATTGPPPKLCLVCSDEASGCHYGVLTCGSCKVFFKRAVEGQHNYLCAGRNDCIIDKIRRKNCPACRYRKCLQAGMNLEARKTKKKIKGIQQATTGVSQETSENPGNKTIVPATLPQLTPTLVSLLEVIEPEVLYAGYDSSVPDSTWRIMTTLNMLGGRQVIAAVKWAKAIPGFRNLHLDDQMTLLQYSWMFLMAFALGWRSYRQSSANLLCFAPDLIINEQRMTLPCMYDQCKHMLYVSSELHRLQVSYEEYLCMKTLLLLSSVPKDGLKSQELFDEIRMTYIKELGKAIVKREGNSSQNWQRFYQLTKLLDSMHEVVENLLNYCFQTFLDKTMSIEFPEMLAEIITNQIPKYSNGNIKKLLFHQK

COS(=O)(=O)OC
not listed: [16] | [17] | [18] | [19] | [20]
inactive: all other assays above

CCOc1ccc(N)cc1
61.3 µM (active) and inactive: [13]
not listed: [15] | [16] | [17] | [18] | [19] | [20]
inactive: all other assays above

CCOC(=O)CC(SP(=O)(OC)OC)C(=O)OCC (stereo not given)
not listed: [16] | [17] | [18] | [19] | [20]
inactive: all other assays above

O=[N+]([O-])c1ccc(Cl)c(Cl)c1
not listed: [16] | [17] | [18] | [19] | [20]
inactive: all other assays above

O=C(O)COc1ccccc1
not listed: [3] | [17] | [18] | [19] | [20]
inactive: all other assays above

Cl/C=C/Cl
not listed: [3] | [17] | [18] | [19] | [20]
inactive: all other assays above

O=C(O)CCCc1ccc(N(CCCl)CCCl)cc1
active: [11] 21.1 µM and 770 nM | [12] 1.88 µM and 2.18 µM and 43.3 nM | [13] 3.86 µM
inactive: [1] | [2] | [3] | [4] | [5] | [6] | [7] | [10] | [14]

CC12CC1(C)C(=O)N(c1cc(Cl)cc(Cl)c1)C2=O (stereo not given)
active: [12] 24.3 µM | [17] 6.14 µM and 3.89 µM | [20] 19.3 µM and 9.69 µM
not listed: [16]
inactive: all other assays above

N#Cc1cccc(C#N)c1
not listed: [3] | [15] | [17] | [18] | [19] | [20]
inactive: all other assays above

CCOP(=S)(OCC)Oc1ccc([N+](=O)[O-])cc1
not listed: [3] | [15] | [17] | [18] | [19] | [20]
inactive: all other assays above

CNC(=O)O/N=C/C(C)(C)SC
not listed: [3] | [15] | [17] | [18] | [19] | [20]
inactive: all other assays above

CNC(=O)O/N=C(\SC)C(=O)N(C)C
active: [12] 61.1 µM | [13] 54.4 µM
not listed: [8] | [9] | [10] | [16]
inactive: all other assays above

Nc1ccc([As](=O)(O)O)cc1
inactive: [1] | [2] | [3] | [4] | [5] | [6] | [7] | [11] | [14]
inactive and 29.8 µM (active): [12]
inactive and 13.3 µM (active): [13]

C=CC(=O)OCCCCCC(C)C
not listed: [8] | [9] | [16]
inactive: all other assays above

OC[C@@H](O)[C@H]1O[C@@H]2O[C@H](C(Cl)(Cl)Cl)O[C@@H]2[C@H]1O
not listed: [3] | [15] | [17] | [18] | [19] | [20]
inactive: all other assays above

Oc1ccc(Cl)cc1
not listed: [8] | [9] | [16] | [17] | [18] | [19] | [20]
inactive: all other assays above

COC(C)(C)CCCC(C)C/C=C/C(C)=C/C(=O)OC(C)C (stereo not given)
29.8 µM (active) and inactive: [11]
not listed: [8] | [9] | [10] | [16]
inactive: all other assays above

COc1cc(-c2ccc(N)c(OC)c2)ccc1N
inactive: [1] | [2] | [3] | [4] | [5] | [6] | [7] | [10] | [14]
active: [11] 68.6 µM and 16.4 µM | [12] 14.7 µM

CNc1cnn(-c2cccc(C(F)(F)F)c2)c(=O)c1Cl
inactive and 61.1 µM (active): [12]
not listed: [16] | [17] | [18] | [19] | [20]
inactive: all other assays above

CCCCC(CC)C(=O)Cl (stereo not given)
not listed: [3] | [17] | [18] | [19] | [20]
inactive: all other assays above

Cc1cccc(C)c1NC(=O)CN1CCCC1=O
not listed: [10] | [15] | [16] | [17] | [18] | [19] | [20]
inactive: all other assays above

CC(C)c1cccc(C(C)C)c1O
not listed: [8] | [9] | [10] | [15] | [16]
inactive: all other assays above

NNc1ccccc1
inactive: [1] | [2] | [3] | [4] | [5] | [6] | [7] | [11] | [14] | [15]
inactive and 60.4 µM (active): [12]
inactive and 48 µM (active): [13]

O=C(O)C(Br)Br
not listed: [10] | [15] | [16] | [17] | [18] | [19] | [20]
inactive: all other assays above

O=[N+]([O-])c1ccc(Cl)cc1
not listed: [3] | [17] | [18] | [19] | [20]
inactive: all other assays above

Clc1cnc(Oc2ccc(Oc3ncc(Cl)cc3Cl)cc2)c(Cl)c1
inactive and 30.6 µM (active): [13]
not listed: [3] | [15] | [17] | [18] | [19] | [20]
inactive: all other assays above

CSc1nnc(C(C)(C)C)c(=O)n1N
not listed: [10] | [15] | [16] | [17] | [18] | [19] | [20]
inactive: all other assays above

CCOP(=S)(OCC)Oc1cc(C)nc(C(C)C)n1
inactive and 30.6 µM (active): [13]
not listed: [10] | [16] | [17] | [18] | [19] | [20]
inactive: all other assays above

CN(C)NC(=O)CCC(=O)O
inactive: [1] | [2] | [3] | [4] | [5] | [6] | [7] | [16] | [14]

COP(=S)(OC)SCN1C(=O)c2ccccc2C1=O
active: [11] 48.6 µM | [12] 61.6 µM
not listed: [10] | [15] | [16] | [17] | [18] | [19] | [20]
inactive: all other assays above

CN(C)C(=O)Cl
not listed: [10] | [16] | [17] | [18] | [19] | [20]
inactive: all other assays above
